Experimental data from PubChem BioAssay (Tox21).
Records with an inconclusive call do not appear. Active and inactive are the calls of the source. Unless noted, calls come from the whole dose curve; as a rule, active = well fitted curve in the direction sought with a large enough effect in the repeat runs; inconclusive = weak or mixed curves; inactive = no such curve, though single readings can be large; an effect the other way counts as inactive or inconclusive.

Key:
[1] = qHTS assay to identify small molecule agonists of the peroxisome proliferator-activated receptor delta (PPARd) signaling pathway - cell viability counter screen (AID 743211); note: nearly all actives have a fitted effect of over 55% in size; note: potency is the fitted concentration of half-maximal effect
Procedure, shortened: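 Viability of GeneBLAzer PPARd UAS-bla HEK293H cells was assessed after 17 h compound incubation at 37C, using CellTiter-Glo reagent added after the reporter read and luminescence recorded 30 min later.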

[2] = molecular target: Peroxisome proliferator-activated receptor delta (Homo sapiens) (UniProt Q03181); test: qHTS assay to identify small molecule agonists of the peroxisome proliferator-activated receptor delta (PPARd) signaling pathway (AID 743212; calls by dose curve; note: % is set by controls: 0 for no effect and ±100 for the full control effect)
Procedure, shortened: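 A PPARd-bla HEK293H line with beta-lactamase under an Upstream Activator Sequence is treated with compounds at 37 C. Substrate loading for 2 h at room temperature precedes the fluorescence measurement.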

[3] = qHTS assay to identify small molecule antagonists of the peroxisome proliferator-activated receptor delta (PPARd) signaling pathway - cell viability counter screen (AID 743213); note: % is set by controls: 0 for no effect and ±100 for the full control effect; nearly all actives have a fitted effect of over 50% in size
Procedure, shortened: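 Viability counter-screen, qHTS format: PPARd-bla HEK293H, L165041 300 nM final, 17 h compound exposure at 37 C, CellTiter-Glo luminescence after 30 min RT.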

[4] = molecular target: Bile acid receptor (Homo sapiens) (UniProt Q96RI1); test: qHTS assay to identify small molecule agonists of the farnesoid-X-receptor (FXR) signaling pathway (AID 743220; active = well fitted activation curve with a large enough effect in the signal ratio in the repeat runs, not every such curve was filed as active; the % refers to the signal ratio; note: % is set by controls: 0 for no effect and ±100 for the full control effect)
Procedure, shortened: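 Beta-lactamase reporter under UAS control in GeneBLAzer FXR HEK 293T cells (5000/well) measured with LiveBLAzer FRET substrate after 2 h at room temperature. Compound exposure lasted 16 h at 37C.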

[5] = qHTS assay to identify small molecule antagonists of the farnesoid-X-receptor (FXR) signaling pathway - cell viability counter screen (AID 743221; active = well fitted cell-killing curve with a large enough effect in the repeat runs, not every such curve was filed as active; note: nearly all actives have a fitted effect of over 50% in size; note: potency is the fitted concentration of half-maximal effect)
Procedure, shortened: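 Quantitative HTS of the Tox21 10K library run in parallel with the beta-lactamase reporter read. HEK 293T cells carrying a UAS-driven bla reporter got compound and 50 uM CDCA (final) for 16 h; ATP-based luminescence followed.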

[6] = qHTS assay to identify small molecule agonists of the NFkB signaling pathway (AID 1159509; active = well fitted curve in the direction sought with a large enough effect in the signal ratio in the repeat runs, not every such curve was filed as active; the % refers to the signal ratio; note: series mostly up to about 61 µM; % is set by controls: 0 for no effect and ±100 for the full control effect)
Procedure, shortened: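 ME-180 NFkB-bla, 2,000 cells/well, overnight plating; cpd pinned in DMSO, 5 h 37 C; B/G FRET substrate 1.5 h RT; ex 405, em 460/530 nm.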

[7] = qHTS assay to identify small molecule agonists of the NFkB signaling pathway - cell viability counter screen (AID 1159515; calls by dose curve; note: series mostly up to about 61 µM; % is set by controls: 0 for no effect and ±100 for the full control effect; nearly all actives have a fitted effect of over 55% in size)
Procedure, shortened: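 Using the same wells as the NFkB reporter read, ME-180 NFkB-bla cells given compounds for 5 hr were assessed for viability via CellTiter-Glo, with luminescence taken after a 30 min room-temperature incubation.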

[8] = qHTS assay to identify small molecule agonists of the endoplasmic reticulum stress response signaling pathway - cell viability counter screen (AID 1159517; calls by dose curve;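 note: HeLa cells carrying an ER stress response element beta-lactamase reporter; series mostly up to about 61 µM; % is set by controls: 0 for no effect and ±100 for the full control effect; nearly all actives have a fitted effect of over 50% in size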)
Procedure, shortened: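 CellTiter-Glo was added to wells already read for beta-lactamase FRET, and luminescence was recorded 30 min later. Cells: ESRE-bla HeLa, 1,500 per well, compound exposure 5 hr at 37 C.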

[9] = molecular target: Nuclear receptor ROR-gamma (Homo sapiens) (UniProt P51449); test: qHTS assay to identify small molecule antagonists of the retinoid-related orphan receptor gamma (ROR-gamma) signaling pathway (AID 1159521; note: nearly all actives have a fitted effect of over 50% in size; note: potency is the fitted concentration of half-maximal effect)
Procedure, shortened: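 RORγ antagonism is scored from reduced reporter luminescence in Tet-on CHO cells. Induction used 1 uM final doxycycline hyclate for 16 h at 37 C, following a 2 h compound exposure.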

[10] = qHTS assay to identify small molecule agonists of the AP-1 signaling pathway - cell viability counter screen (AID 1159525; calls by dose curve; note: nearly all actives have a fitted effect of over 55% in size)
Procedure, shortened: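 ME-180 AP-1-bla, 2500 cells/well, Opti-MEM + 0.5% dialyzed FBS; overnight 37 °C; cpd 15-pt titration, 5 h 37 °C; CellTiter-Glo 30 min RT; luminescence read; normalised to TOAB and DMSO controls.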

[11] = molecular target: Peroxisome proliferator-activated receptor delta (Homo sapiens) (UniProt Q03181); test: qHTS assay to identify small molecule antagonists of the peroxisome proliferator-activated receptor delta (PPARd) signaling pathway (AID 743215; active = well fitted inhibition curve with a large enough effect in the signal ratio in the repeat runs, not every such curve was filed as active; the % refers to the signal ratio;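 note: cells stimulated with agonist L165041 at 300 nM final during compound exposure; series mostly up to about 62 µM; % is set by controls: 0 for no effect and ±100 for the full control effect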)
Procedure, shortened: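 HEK293H UAS-bla, PPARd; agonist L165041 300 nM final with cpd in DMSO; 37 C 17 h; FRET substrate, RT 2 h; fluorescence intensity.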

[12] = molecular target: Bile acid receptor (Homo sapiens) (UniProt Q96RI1); test: qHTS assay to identify small molecule antagonists of the farnesoid-X-receptor (FXR) signaling pathway (AID 743217; active = well fitted inhibition curve with a large enough effect in the signal ratio in the repeat runs, not every such curve was filed as active; the % refers to the signal ratio; note: % is set by controls: 0 for no effect and ±100 for the full control effect)
Procedure, shortened: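 GeneBLAzer FXR-UAS-bla HEK 293T, CDCA-stimulated (50 uM final). Compound treatment 16 h, 37 °C. Detection: beta-lactamase cleavage of B/G FRET substrate, fluorescence.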

[13] = qHTS assay to identify small molecule agonists of the farnesoid-X-receptor (FXR) signaling pathway - cell viability counter screen (AID 743218); note: nearly all actives have a fitted effect of over 45% in size; note: potency is the fitted concentration of half-maximal effect
Procedure, shortened: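 Parallel cytotoxicity test: compound-treated (16 h, 37 C) HEK 293T FXR-bla reporter cells were lysed with CellTiter-Glo and luminescence recorded.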

[14] = qHTS assay to identify small molecule agonists of the AP-1 signaling pathway (AID 1159526; calls by dose curve; note: % is set by controls: 0 for no effect and ±100 for the full control effect)
[15] = molecular target: Vitamin D3 receptor (Homo sapiens) (UniProt P11473); test: qHTS assay to identify small molecule agonists of the vitamin D receptor (VDR) signaling pathway (AID 743222; calls by dose curve; note: % is set by controls: 0 for no effect and ±100 for the full control effect)
Procedure, shortened: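 In VDR-bla cells, compound-induced beta-lactamase expression is quantified by FRET substrate fluorescence. Treatment lasts 16 h at 37C; substrate develops 2 h at room temperature.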

[16] = molecular target: Vitamin D3 receptor (Homo sapiens) (UniProt P11473); test: qHTS assay to identify small molecule antagonists of the vitamin D receptor (VDR) signaling pathway (AID 743223; active = well fitted inhibition curve with a large enough effect in the signal ratio in the repeat runs, not every such curve was filed as active; the % refers to the signal ratio; note: % is set by controls: 0 for no effect and ±100 for the full control effect)
Procedure, shortened: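 Fluorescence from LiveBLAzer B/G FRET substrate, read after 2 h at room temperature, reflects beta-lactamase reporter activity in VDR-bla cells treated 16 h at 37C with compounds and agonist 1alpha,25-dihydroxyvitamin D3 (3 nM final).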

[17] = qHTS assay to identify small molecule agonists of the vitamin D receptor (VDR) signaling pathway - cell viability counter screen (AID 743224); note: nearly all actives have a fitted effect of over 50% in size; note: potency is the fitted concentration of half-maximal effect
Procedure, shortened: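 Plated VDR-bla cells (4 h, 37C) received compound, incubated 16 h, then LiveBLAzer substrate 2 h RT; CellTiter-Glo added afterwards, luminescence read at 30 min.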

[18] = qHTS assay to identify small molecule antagonists of the vitamin D receptor (VDR) signaling pathway - cell viability counter screen (AID 743225)
Procedure, shortened: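 Cells (VDR-UAS-bla HEK 293T) are plated, rested 4 h at 37C, dosed with compound and 3 nM final 1-alpha,25-dihydroxy vitamin D3, and incubated 16 h. Viability is taken from CellTiter-Glo luminescence in the reporter wells.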

[19] = qHTS assay to identify small molecule antagonists of the retinoid-related orphan receptor gamma (ROR-gamma) signaling pathway - cell viability counter screen (AID 1159520); note: nearly all actives have a fitted effect of over 50% in size; note: potency is the fitted concentration of half-maximal effect
Procedure, shortened: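 Tet-on ROR gamma CHO cells (1,000/well) were plated 4 hr, given compounds in DMSO for 2 hr at 37 C, then induced with 1 uM final doxycycline for 16 hr. Viability was read as ATP by CellTiter-Glo luminescence after 30 min.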

Peroxisome proliferator-activated receptor delta (Homo sapiens), sequence (Q03181 whole entry, looked up): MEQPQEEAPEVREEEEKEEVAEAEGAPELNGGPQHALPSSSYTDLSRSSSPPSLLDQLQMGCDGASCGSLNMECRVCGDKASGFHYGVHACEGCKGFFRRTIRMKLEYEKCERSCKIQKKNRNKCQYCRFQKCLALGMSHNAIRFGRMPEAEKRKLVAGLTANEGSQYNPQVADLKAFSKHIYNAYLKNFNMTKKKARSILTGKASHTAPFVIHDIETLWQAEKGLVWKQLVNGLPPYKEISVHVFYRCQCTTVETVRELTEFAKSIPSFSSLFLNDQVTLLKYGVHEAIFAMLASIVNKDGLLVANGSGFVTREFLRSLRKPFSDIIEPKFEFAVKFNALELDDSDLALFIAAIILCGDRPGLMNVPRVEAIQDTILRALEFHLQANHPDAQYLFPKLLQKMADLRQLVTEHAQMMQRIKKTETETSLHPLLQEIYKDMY
Bile acid receptor (Homo sapiens), sequence (Q96RI1 whole entry, looked up): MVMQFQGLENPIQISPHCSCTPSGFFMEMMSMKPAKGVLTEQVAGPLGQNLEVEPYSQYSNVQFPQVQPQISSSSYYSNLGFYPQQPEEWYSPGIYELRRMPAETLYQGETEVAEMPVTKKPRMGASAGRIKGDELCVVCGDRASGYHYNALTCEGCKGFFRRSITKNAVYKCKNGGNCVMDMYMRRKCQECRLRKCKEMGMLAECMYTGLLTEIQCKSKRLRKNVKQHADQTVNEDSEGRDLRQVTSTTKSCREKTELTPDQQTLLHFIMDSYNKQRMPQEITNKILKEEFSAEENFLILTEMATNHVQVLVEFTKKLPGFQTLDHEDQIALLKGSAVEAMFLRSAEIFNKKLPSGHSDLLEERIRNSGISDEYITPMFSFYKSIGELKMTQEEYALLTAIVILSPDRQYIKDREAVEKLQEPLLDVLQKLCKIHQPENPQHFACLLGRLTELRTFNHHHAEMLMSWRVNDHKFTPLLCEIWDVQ
Vitamin D3 receptor (Homo sapiens), sequence (P11473 whole entry, looked up): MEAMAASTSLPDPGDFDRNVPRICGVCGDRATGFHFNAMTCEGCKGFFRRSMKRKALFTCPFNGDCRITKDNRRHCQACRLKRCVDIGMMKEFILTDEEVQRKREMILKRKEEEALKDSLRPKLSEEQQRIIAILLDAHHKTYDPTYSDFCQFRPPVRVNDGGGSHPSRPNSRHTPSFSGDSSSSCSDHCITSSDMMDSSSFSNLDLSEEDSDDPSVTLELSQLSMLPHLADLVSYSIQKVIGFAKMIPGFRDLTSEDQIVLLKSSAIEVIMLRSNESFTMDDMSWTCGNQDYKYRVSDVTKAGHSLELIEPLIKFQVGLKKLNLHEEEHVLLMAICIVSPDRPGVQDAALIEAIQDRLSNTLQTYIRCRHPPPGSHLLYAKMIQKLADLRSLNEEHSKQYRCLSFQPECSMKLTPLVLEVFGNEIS

C/C=C\C/C=C/CCCCCCCCOC(C)=O
inactive: Potency [1] | Potency [2] | Potency [3] | Potency [4] | Potency [5] | Potency [6] | Potency [7] | Potency [8] | Potency [9] | Potency [10]

CCOC(=O)C1=C(C)NC(C)=C(C(=O)OC)C1c1cccc(Cl)c1Cl (stereo not given)
inactive: Potency [1] | Potency [3] | Potency [11] | Potency [12] | Potency [13] | Potency [5] | Potency [6] | Potency [7] | Potency [8] | Potency [9] | Potency [10] | Potency [14]

Cc1ccc(CO)cc1
inactive: Potency [1] | Potency [2] | Potency [3] | Potency [11] | Potency [12] | Potency [13] | Potency [4] | Potency [5] | Potency [15] | Potency [16] | Potency [17] | Potency [18] | Potency [6] | Potency [7] | Potency [19] | Potency [10] | Potency [14]

CCOc1cccc(-n2cc(C(=O)N3CCN(c4cc(C(=O)O)c5ccccc5c4)CC3)nc2-c2ccc(C)cc2)c1
active: Potency [1] 37.1 µM | Potency [13] 46.7 µM
inactive: Potency [11] | Potency [12] | Potency [5] | Potency [6] | Potency [7] | Potency [8]

CC(CO)CO
inactive: Potency [1] | Potency [2] | Potency [3] | Potency [11] | Potency [13] | Potency [15] | Potency [17] | Potency [18] | Potency [6] | Potency [7] | Potency [19] | Potency [9] | Potency [10] | Potency [14]

OC(CCN1CCCC1)(c1ccccc1)C1CCCCC1 (stereo not given)
inactive: Potency [1] | Potency [3] | Potency [13] | Potency [5] | Potency [15] | Potency [16] | Potency [17] | Potency [18] | Potency [6] | Potency [7] | Potency [19] | Potency [9] | Potency [10]

Cc1cc(=O)c2c(O)c3c(O)cc(=O)c4c3c3c(cc(O)c1c23)C(C)(C)C=4O
active: Potency [1] 0.291 µM | Potency [13] 1.84 µM | Potency [5] 1.84 µM | Potency [17] 731 nM | Potency [19] 1.64 µM | Potency [9] 820 nM
inactive: Potency [6] | Potency [7] | viability change, negative = cytotoxic [10] 5.76% [at 15.8 µM] | activation [14] -0.228% [at 15.8 µM]

CN(C)CCN1C(=O)c2ccccc2N(C)c2ccccc21
inactive: Potency [2] | Potency [3] | Potency [11] | Potency [12] | Potency [13] | Potency [4] | Potency [5] | Potency [15] | Potency [16] | Potency [17] | Potency [18] | Potency [6] | Potency [7] | Potency [19] | Potency [9]

Clc1cc(Cl)nc(Cl)n1
inactive: Potency [1] | Potency [2] | Potency [3] | Potency [12] | Potency [13] | Potency [4] | Potency [5] | Potency [15] | Potency [16] | Potency [17] | Potency [18] | Potency [6] | Potency [7] | Potency [19] | Potency [9] | Potency [14]
